Screening data (PubChem BioAssay)
TRHR agonist: qHTS for Small Molecule Agonists and Allosteric Enhancers of Human TRH Receptor: Primary Screen for Agonists; Thyrotropin-releasing hormone receptor (Homo sapiens), P34981; activation, % at 2 µM; TRHR cells, calcium flux fluo-8, FDSS agonist mode; 360,000 compounds, 0.18% hits; also: 0% is about no effect
Target sequence (P34981 whole entry, looked up): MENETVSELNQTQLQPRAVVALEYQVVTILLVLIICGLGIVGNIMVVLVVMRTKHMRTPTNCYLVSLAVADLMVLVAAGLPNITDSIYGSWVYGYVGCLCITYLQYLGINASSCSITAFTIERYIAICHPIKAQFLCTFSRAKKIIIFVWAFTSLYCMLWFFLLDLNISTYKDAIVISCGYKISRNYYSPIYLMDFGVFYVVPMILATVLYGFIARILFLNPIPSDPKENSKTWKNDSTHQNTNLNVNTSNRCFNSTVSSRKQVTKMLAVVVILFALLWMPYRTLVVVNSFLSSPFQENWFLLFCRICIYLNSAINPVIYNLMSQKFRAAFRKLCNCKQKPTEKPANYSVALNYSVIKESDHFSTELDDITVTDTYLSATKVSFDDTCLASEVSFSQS
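Agonist-mode FDSS calcium read (Ex 480/Em 530, 1 s cycles) in 1536-well TRHR cells with fluo-8 dye, after 10-cycle baseline and 23 nL compound addition; TRH at EC20 (10 nM final) added afterwards for the enhancer phase.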
TRHR PAM: qHTS for Small Molecule Agonists and Allosteric Enhancers of Human TRH Receptor: Primary Screen for Enhancers | Thyrotropin-releasing hormone receptor (Homo sapiens), P34981 | TRHR cells, fluo-8 calcium fluorescence, EC20 TRH enhancement | enhancement, % at 2 µM | 360,000 compounds, 0.66% hits; in the data active = enhancement above about 30%; also: 0% is about no effect
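Enhancer read-out: after compound pinning and an initial kinetic agonist-mode read, an EC20 of TRH (10 nM final) was injected and fluo-8 calcium signal (Ex 480/Em 530) followed at 1 s/cycle for 100 cycles in TRHR-expressing cells.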
D1 ag: Allosteric Agonists of the Human D1 Dopamine Receptor: qHTS | HEK293 T-REx D1 cells, calcium flux, agonist mode | 360,000 compounds, 1% hits | activation, % at 2 µM; also: 0% is about no effect
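Tetracycline-induced HEK293 TREx D1 cells, force-coupled to calcium signalling, were dye-loaded with a no-wash calcium kit. Compound was pin-added after a 10 s baseline. Fluorescence was read kinetically at 1 cycle/s for 180 s, with calcium rises flagged as agonism.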
D1 potentiator: Potentiators of Human D1 Dopamine Receptor: qHTS; 360,000 compounds, 0.036% hits; HEK293 TREx D1 cells, calcium flux, dopamine EC20 potentiation; D(1A) dopamine receptor (Homo sapiens), P21728; potentiation, % at 10 µM; AID 504651, 2011; in the data active = potentiation above about 30%; also: 0% is about no effect
D1 antagonist: Antagonist of Human D 1 Dopamine Receptor: qHTS | D(1A) dopamine receptor (Homo sapiens), P21728 | HEK293 TREx D1 cells, calcium flux, dopamine EC80; active compounds read low | activity change, negative = inhibition, % at 10 µM | 360,000 compounds, 3.2% hits; in the data active = activity change below about -30%; also: % is scaled to controls: 0 for no effect and ±100 for the full control effect
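Inducible Hek293 Trex D1 cells (tetracycline, overnight, 30 C). Calcium dye 30–90 min RT. Antagonist mode: EC80 dopamine added after 180 s compound read.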
Active calls of the source: *; nt = not tested or not shown; ! = a repeat was not active. A selection: hits, their analogues and other compounds. The true share with any hit is near 4.7%. Rule as the data show it, unless noted: active = activation above about 30%; inactive = the rest.

SMILES | TRHR agonist | TRHR PAM | D1 ag | D1 potentiator | D1 antagonist
COc1ccccc1C(=O)c1c(N)c(-c2nc(-c3ccccc3)cs2)c2ccccn12 | 0.3 | -1.8 | 2.0 | 0.9 | 11.3
C/C(O)=c1/ccc2cccc3nc(C)nc1c23 | 11.3 | -0.5 | 47.0* | 4.2 | -0.9
C#CCN(Cc1ccccc1)S(=O)(=O)C=C | -0.7 | 2.8 | -1.5 | 4.7 | -12.5
C/C(=N/NC(=O)c1ccncc1)c1cc2ccc(O)cc2oc1=O | 23.9 | 4.9 | 40.6* | -2.3 | -7.0
COc1ccc(C)cc1NC(=O)Cn1cc(S(=O)(=O)Cc2ccccc2Cl)c2ccccc21 | 0.9 | -6.5 | 4.6 | 7.8 | -13.2
COc1ccc(NC(=O)C2C(=O)N(C)C3(C)CC2c2ccccc2O3)cc1 (stereo unspecified) | -0.3 | -7.8 | 0.4 | -0.2 | -32.1*
CC(C)CN(C(=O)CN1CCN(S(=O)(=O)c2ccc3ccccc3c2)CC1)c1c(N)n(CC(C)C)c(=O)[nH]c1=O | 0.0 | -1.3 | 0.3 | -4.7 | -88.4*
Cc1oc2ncn(CC(C)C)c(=O)c2c1C(=O)Nc1cc(F)ccc1F | 0.9 | 7.1 | -1.2 | -1.9 | 0.2
Cc1nc2c3ccccc3nc(NNC(=O)CCC(=O)N3CCCC(C)C3)n2n1 (stereo unspecified) | 0.3 | 1.6 | 0.4 | -5.0 | -32.9*
Nc1ccn(CC(=O)N[C@H](CO)Cc2c[nH]c3ccccc23)c(=O)n1 | 0.0 | -1.3 | 1.3 | -3.9 | -34.0*
CC(C)Oc1ccccc1OCCCOc1cccc2cccnc12 | -1.2 | 0.7 | 5.6 | -3.1 | -48.4*
COc1ccccc1NC(=O)N(Cc1nnc2n1CCCCC2)c1ccc(F)cc1 | -0.3 | -4.5 | 2.6 | -0.9 | 0.8
O=[N+]([O-])c1ccc(C(=S)N2CCN(c3ccc(F)cc3)CC2)cc1 | -0.1 | -1.6 | 0.2 | 3.9 | -33.1*
O=C(Nc1ccccc1C(F)(F)F)C1CCN(S(=O)(=O)c2ccccc2)CC1 | -0.4 | -7.1 | 3.7 | -2.5 | -15.0
CC1=C(c2ccc(C)cc2)S(=O)(=O)N(Cc2ccc(C(=O)Nc3ccc(F)cc3C)cc2)C1=O | -0.4 | 5.6 | -0.2 | -2.4 | 9.4
O=C(Nc1ccccc1C(F)(F)F)N1CC=C(c2c[nH]c3ccccc23)CC1 | -0.5 | 6.6 | 21.5 | -1.9 | -21.6
O=C(O)CN1C(=O)/C(=C\c2cccc(OCc3ccccc3)c2)SC1=S | 0.1 | -0.5 | 2.4 | -10.9 | -1.6
O=C(Cn1c(=O)oc2ccccc21)Nc1ccc2c(c1)OCCO2 | -0.1 | 10.8 | 3.4 | -2.2 | -7.2
Cc1ccc(S(=O)(=O)/N=C2/NC(=O)/C(=C/c3cccnc3)S2)cc1 | 0.0 | 5.7 | 2.5 | 2.4 | -35.4*
COc1ccc(S(=O)(=O)NC(C)C(=O)Nc2cccc(C(C)=O)c2)cc1 (stereo unspecified) | 0.0 | -2.3 | 1.3 | -2.6 | -42.6*
COc1cccc(/C=C/c2nc3ccccc3c(=O)n2-c2ccc(C)c(C)c2)c1OC | -0.1 | -7.7 | -3.7 | -0.8 | 15.2
CCc1ccc(-n2nc(CO)c(C(=O)NC(C)c3ccc(Cl)cc3)n2)cc1 (stereo unspecified) | 1.2 | 19.0 | 3.5 | -1.4 | 20.6
O=C(NCCCc1ccccc1)c1ccccc1 | 0.0 | 3.0 | 0.6 | 7.5 | -41.1*
COc1ccc(-n2ccn(Cc3ccccc3C)c(=O)c2=O)cc1 | 1.2 | 14.3 | 13.3 | -5.0 | -11.8
COc1ccc(NC(=O)/C(C#N)=C/c2ccc(C)o2)cc1 | -1.7 | 7.9 | -1.6 | -0.2 | -13.5
SMILES | TRHR agonist | TRHR PAM | D1 ag | D1 potentiator | D1 antagonist
COc1cc(/C=C2\COC/C(=C\c3ccc(O)c(OC)c3)C2=O)ccc1O | 1.5 | 2.9 | 12.3 | 2.2 | -8.7
Cc1cc(C)cc(OCC(=O)OCCN2C(=O)c3ccccc3C2=O)c1 | -0.4 | 39.3* | 3.1 | 14.1 | -6.7
N#C/C(=C\Nc1ccc2c(c1)OCCO2)c1nc(-c2ccccc2)cs1 | -0.2 | 2.3 | 0.2 | -7.5 | -41.8*
O=C(CSc1nc(NS(=O)(=O)c2ccccc2)cc(=O)[nH]1)Nc1ccc(Cl)cc1 | 3.5 | -2.7 | 3.3 | -3.7 | -14.4
CN1CCN(S(=O)(=O)c2cccc(C(=O)N(C)Cc3cccs3)c2)CC1 | -0.5 | -5.7 | 2.8 | nt | -46.5*
Cc1ccc(-c2nc(Nc3cccc(O)c3)c3ccccc3n2)cc1 | 2.9 | 6.6 | 6.6 | -13.8 | -30.2*
CN(C(=O)c1ccccc1OCc1ccc(Cl)cc1)c1ccccc1 | -0.2 | -6.7 | 4.2 | -2.0 | -5.3
COc1ccc(-c2ccc3c(N)c(C(=O)c4ccc(OC)c(OC)c4)sc3n2)cc1 | 15.1 | 3.9 | 77.9* | -3.0 | -16.8
O=C(CCn1c(=O)oc2ccccc21)Nc1ccc2c(c1)OCCO2 | -0.6 | 0.7 | 2.7 | -6.3 | -38.2*
COc1ccc(CCNc2nc(SCc3ccc(F)cc3)nc3ccccc23)cc1OC | 0.6 | 1.0 | 7.1 | -1.9 | 8.5
COc1cccc(Cn2ncc3c4sc(Br)cc4n(C)c3c2=O)c1 | 0.3 | 8.9 | 1.7 | -4.4 | -20.2
CCCS(=O)(=O)Nc1cc(-c2cn3cccc(C)c3n2)ccc1C | -2.0 | 3.2 | 1.5 | 4.2 | 1.2
O=C(NCc1ccc(F)cc1)c1ccc(N2CCOCC2)c([N+](=O)[O-])c1 | -0.2 | 3.2 | -0.6 | -5.2 | 1.4
CC(=O)c1ccc(S(=O)(=O)N2CCN(C(=O)c3ccc(-n4cncn4)c([N+](=O)[O-])c3)CC2)cc1 | 0.2 | 6.5 | -0.1 | -3.0 | -50.2*
CCOc1ccccc1CNC(=O)c1ccc(Cn2c(=O)c3cccn3c3cccnc32)cc1 | 0.5 | -4.8 | 1.0 | 0.1 | 5.4
Cc1cc(NC(=O)CSCC(=O)Nc2ccccc2Oc2ccccc2)no1 | -0.6 | -3.3 | 3.1 | 1.9 | -37.2*
Cc1ccc(NC(=O)c2sc3nc[nH]c(=O)c3c2C)c(C)c1 | 0.0 | 0.1 | 7.8 | -11.9 | -47.9*
O=C(Nc1ccc(Br)cc1)C1CCN(S(=O)(=O)c2cccc3nsnc23)CC1 | -0.3 | -4.6 | 8.0 | -1.3 | -33.4*
COc1ccc(Nc2cc(Cl)nc(N)n2)cc1OC | 0.0 | 1.3 | 0.3 | -2.5 | -7.5
CCSC1=N/C(=C\c2cccnc2)C(=O)N1c1ccccc1 | 0.2 | 7.5 | 0.6 | -17.5 | -68.4*
COc1cccc(N2CCN(Cc3cc(=O)oc4cc(C)ccc34)CC2)c1 | -1.0 | 1.4 | -0.1 | 2.2 | -4.0
Cc1cc(NC(=O)Nc2ccc(Cl)cc2)n(C(C)(C)C)n1 | 1.0 | 8.2 | 4.6 | -5.7 | -2.4
CN1C(=O)c2cccc3c(S(=O)(=O)Nc4ccccn4)ccc1c23 | 0.2 | 0.1 | 1.1 | -2.9 | -0.8
CC(=O)Nc1ccc(N=Cc2c(O)c(C(=O)Nc3ccccc3)cc3ccccc23)cc1 | 108.7* | -0.6 | 185.9* | 4.5 | -20.2
CCOc1ccc(NS(=O)(=O)c2ccc(NC(=S)NC(=O)C(C)C)cc2)cc1 | 2.2 | 8.6 | 31.9* | -4.3 | 10.1
Cc1n[nH]c(C)c1CCc1nc2c3ccccc3nc(SCC(=O)Nc3ccc(F)cc3)n2n1 | -0.1 | 5.7 | 3.1 | -0.4 | -17.9
